{"source": "PubChem BioAssay (Tox21)", "note": "Inconclusive results are not listed. Activity calls are given as the source filed them. Calls follow the shape of the dose curve; as a rule, active = well fitted activation curve with a large enough effect in the signal ratio in the repeat runs (not every such curve was filed as active); inconclusive = weak or mixed curves; inactive = flat fitted curve, though single readings scatter; the % refers to the signal ratio. % is scaled to controls: 0 for no effect and ±100 for the full control effect."}
{"experiment": "qHTS assay to identify small molecule agonists of H2AX (AID 1224845)", "details": "CHO-K1 phospho-H2AX Ser139 HTRF, 3 h; series mostly up to 154 µM; activation (H2AX phosphorylation): at the top concentration", "from_the_text": "National Center for Advancing Translational Sciences [NCATS]\nNIH Chemical Genomics Center [NCGC]\nU.S. Environmental Protection Agency [EPA]\nNational Institutes of Environmental Health Sciences [NIEHS]\nNational Toxicology Program [NTP]\nU.S. Food and Drug Administration [FDA]\nHTRF phospho-H2AX (Ser139) assay (Cisbio Bioassays, US) enables the quantitative detection of the histone variant H2AX when phosphorylated on serine 139. When double-stranded DNA breaks, either by ionizing radiation or endogenous physiological processes, H2AX becomes phosphorylated at Ser139. This phospho-Ser139 serves as a sensitive biomarker for the detection of such breaks, localizing the site of DNA repair. So, HTRF phospho-H2AX Ser139 is a pertinent assay to study genome stability, the cell cycle, DNA repair, and it serves as a biomarker for cancer, and to understand aging. Wild type CHO-K1 cells were used to identify the inducers of Phospho-H2AX Ser 139 from the Tox21 10K compound collections.\nTox21 Assay Protocol Summary:\nThe CHO-K1 cells suspended in culture medium containing 10% FBS were dispensed at 1000 cells/ 3 ul/well in 1536-well white wall/solid bottom plates (Greiner Bio-One North America, NC) using a Multidrop Combi (Thermo Fisher Scientific Inc., Waltham, MA). After the assay plates were incubated at 37C overnight, 23 nl of compounds at 15 concentrations (from 5-48 columns) or positive control (from 1 to 4 columns) were transferred to the assay plates using a Pintool station (Wako, San Diego, CA) into each well resulting in a final DMSO concentration of 0.76%. After 3hr incubation at 37C, 1 uL/well Supplemented Lysis buffer (diluted 100 fold blocking reagent in lysis buffer) (HTRF Phospho-H2A.X (S139) Assay kit from Cisbio US Inc., Bedford, MA) was added using a Flying Reagent Dispenser (FRD) (Aurora Discovery, CA). After 10sec spin at 1000 rpm in a plate centrifuge, the assay plates were incubated at room temperature for 30 min. Then followed by the addition of 1 uL/well detection buffer (containing a mixture of two antibodies, one labeled with cryptate, Anti pH2AX (S139)-K and another labeled with d2, Anti H2AX-d2) using FRD. After incubation at room temperature for 24 hr, the time resolved fluorescence at excitation 320 nm and emissions at 665 nm and 620 nm was measured using an Envision plate reader (PerkinElmer, Waltham, MA)."}
{"smiles": "COCCO", "activation (H2AX phosphorylation)": "-1.94% (inactive)"}
{"smiles": "O=S1(=O)c2cccc3cccc(c23)N1CCCN1CCN(c2ccc(F)cc2)CC1", "activation (H2AX phosphorylation)": "0.864% [at 70.9 µM] (inactive)"}
{"smiles": "CC(C)NCC(O)c1cc(O)cc(O)c1", "note": "(stereo not given)", "activation (H2AX phosphorylation)": "0.0285% [at 70.9 µM] (inactive)"}
{"smiles": "COc1ccc2[nH]c(S(=O)Cc3ncc(C)c(OC)c3C)nc2n1", "note": "(stereo not given)", "activation (H2AX phosphorylation)": "0.79% [at 70.9 µM] (inactive)"}
{"smiles": "CCCCCCCCCCCCCCC1CO1", "note": "(stereo not given)", "activation (H2AX phosphorylation)": "-1.91% (inactive)"}
{"smiles": "CCN(CC)C(C)CN1c2ccccc2Sc2ccccc21", "note": "(stereo not given)", "activation (H2AX phosphorylation)": "-1.2% [at 70.9 µM] (inactive)"}
{"smiles": "CCOc1nc2cccc(C(=O)O)c2n1Cc1ccc(-c2ccccc2-c2nn[nH]n2)cc1", "activation (H2AX phosphorylation)": "2.61% [at 70.9 µM] (inactive)"}
{"smiles": "NCc1ccccc1", "activation (H2AX phosphorylation)": "-3.04% (inactive)"}
{"smiles": "CC(O)C1CCCCC1", "note": "(stereo not given)", "activation (H2AX phosphorylation)": "0.925% (inactive)"}
{"smiles": "CC(=O)N(CC(=O)N(C)C)c1ccccc1", "activation (H2AX phosphorylation)": "1.39% [at 70.9 µM] (inactive)"}
{"smiles": "CCCCOc1cc(C(=O)OCCN(CC)CC)ccc1N", "activation (H2AX phosphorylation)": "-4.8% [at 70.9 µM] (inactive)"}
{"smiles": "S=C(S)NCCNC(=S)S", "activation (H2AX phosphorylation)": "4.62% (inactive)"}
{"smiles": "SC1CCCC1", "activation (H2AX phosphorylation)": "-2.35% (inactive)"}
{"smiles": "O=S1(=O)N=C(O)c2ccccc21", "activation (H2AX phosphorylation)": "-0.577% [at 70.9 µM] (inactive)"}
{"smiles": "O=C(c1ccccc1)c1ccc2n1CCC2C(=O)O", "note": "(stereo not given)", "activation (H2AX phosphorylation)": "-1.81% [at 70.9 µM] (inactive)"}
{"smiles": "COc1ccc([C@@H]2Sc3ccccc3N(CCN(C)C)C(=O)[C@@H]2OC(C)=O)cc1", "activation (H2AX phosphorylation)": "-4.22% [at 70.9 µM] (inactive)"}
{"smiles": "C=C(C)C(=O)OCCN(C)C", "activation (H2AX phosphorylation)": "0.347% (inactive)"}
{"smiles": "c1ccc(-c2nc[nH]c2-c2ccccc2)cc1", "activation (H2AX phosphorylation)": "0.217% [at 70.9 µM] (inactive)"}
{"smiles": "CCCCOC(O)CC", "note": "(stereo not given)", "activation (H2AX phosphorylation)": "-2.02% (inactive)"}
{"smiles": "CC(C)(C)C1CCCCC1O", "note": "(stereo not given)", "activation (H2AX phosphorylation)": "1.04% (inactive)"}
{"smiles": "CC(C)c1ccc2c(C(C)C)cc(C(C)C)c(S(=O)(=O)O)c2c1", "activation (H2AX phosphorylation)": "-1.24% (inactive)"}
{"smiles": "O=C1[C@H](CC[C@H](O)c2ccc(F)cc2)[C@@H](c2ccc(O)cc2)N1c1ccc(F)cc1", "activation (H2AX phosphorylation)": "0.235% [at 70.9 µM] (inactive)"}
{"smiles": "O=C=NC1CCC(CC2CCC(N=C=O)CC2)CC1", "note": "(stereo not given)", "activation (H2AX phosphorylation)": "0.734% (inactive)"}
{"smiles": "O=C(O)/C=C/c1cnc[nH]1", "activation (H2AX phosphorylation)": "2.96% (inactive)"}
{"smiles": "CCCCCCCCCC=O", "activation (H2AX phosphorylation)": "-0.189% (inactive)"}
{"smiles": "CC1CCc2cc(F)cc3c(=O)c(C(=O)O)cn1c23", "note": "(stereo not given)", "activation (H2AX phosphorylation)": "1.54% [at 70.9 µM] (inactive)"}
{"smiles": "NCCCOCCOCCOCCCN", "activation (H2AX phosphorylation)": "-1.49% (inactive)"}
{"smiles": "CCCCCCCCN(C)C", "activation (H2AX phosphorylation)": "2.16% (inactive)"}
{"smiles": "C1=Cc2ccccc2C1", "activation (H2AX phosphorylation)": "-1.79% (inactive)"}
{"smiles": "O=S(=O)(O)c1ccc(O)c2ncccc12", "activation (H2AX phosphorylation)": "0.996% (inactive)"}
{"smiles": "CCCC(=O)OCC", "activation (H2AX phosphorylation)": "-2.93% (inactive)"}
{"smiles": "O=C(O)c1cn(C2CC2)c2cc(Cl)c(F)cc2c1=O", "activation (H2AX phosphorylation)": "0.666% [at 70.9 µM] (inactive)"}
{"smiles": "COc1ccc(OC)c(OC)c1", "activation (H2AX phosphorylation)": "-2.27% (inactive)"}
{"smiles": "C#CCOC(=O)[C@@H](C)Oc1ccc(Oc2ncc(Cl)cc2F)cc1", "activation (H2AX phosphorylation)": "-3.57% (inactive)"}
{"smiles": "CCCCCCCCCC(=O)OCC", "activation (H2AX phosphorylation)": "0.479% (inactive)"}
{"smiles": "CC(C)CCCC(C)CCO", "note": "(stereo not given)", "activation (H2AX phosphorylation)": "0.217% (inactive)"}
{"smiles": "CCOC(=O)CC(=O)c1cc(F)c(Cl)nc1Cl", "activation (H2AX phosphorylation)": "3.83% (inactive)"}
{"smiles": "Cc1ccc(C(N)=O)cc1N", "activation (H2AX phosphorylation)": "-0.821% (inactive)"}
{"smiles": "Oc1ccc(Cc2ccccc2)cc1", "activation (H2AX phosphorylation)": "3.75% (inactive)"}
{"smiles": "COCCOCCOCCOCCOC", "activation (H2AX phosphorylation)": "-2.25% (inactive)"}
